# Results reported in PubChem BioAssay AID1441 (NMMLSC, 2008).
# Hit rate of the full screen: of about 220,000 compounds, about 830 (0.38%) were called active. No rule for the calls is given here. What follows is part of a selection rich in actives, with near analogues and random picks from the rest.
# Target: Regulator of G-protein signaling 16 (Homo sapiens) + Guanine nucleotide-binding protein G(o) subunit alpha (Homo sapiens) (UniProt O15492+P09471)
# Assay: modulators of RGS16 binding to Galphao, primary screen, biochemical, human proteins, multiplexed bead flow cytometry (AID 1441);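 also: Galphao activated by GDP with aluminum fluoride before binding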
# Settings: bead-based flow cytometry RGS16-Galphao binding, fluorescence; at 10 µM; actives lie on both sides
# Regulator of G-protein signaling 16 (Homo sapiens) + Guanine nucleotide-binding protein G(o) subunit alpha (Homo sapiens), sequence (O15492 whole entry, looked up): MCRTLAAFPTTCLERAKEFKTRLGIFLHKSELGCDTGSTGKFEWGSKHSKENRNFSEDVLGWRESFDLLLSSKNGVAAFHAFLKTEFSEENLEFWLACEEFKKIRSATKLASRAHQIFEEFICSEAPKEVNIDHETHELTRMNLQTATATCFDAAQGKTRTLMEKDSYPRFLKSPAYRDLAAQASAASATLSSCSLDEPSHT
# Regulator of G-protein signaling 16 (Homo sapiens) + Guanine nucleotide-binding protein G(o) subunit alpha (Homo sapiens), sequence (P09471 whole entry, looked up): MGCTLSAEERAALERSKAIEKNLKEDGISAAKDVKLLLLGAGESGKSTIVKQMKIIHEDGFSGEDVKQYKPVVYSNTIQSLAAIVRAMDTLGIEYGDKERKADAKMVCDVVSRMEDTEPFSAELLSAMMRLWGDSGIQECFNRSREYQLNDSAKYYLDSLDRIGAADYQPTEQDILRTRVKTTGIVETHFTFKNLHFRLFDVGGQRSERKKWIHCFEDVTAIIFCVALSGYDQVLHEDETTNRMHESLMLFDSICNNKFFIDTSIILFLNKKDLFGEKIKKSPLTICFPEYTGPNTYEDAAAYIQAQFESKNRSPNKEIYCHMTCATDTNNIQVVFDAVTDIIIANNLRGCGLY
row,SMILES,binding response (% of control)
1,S=c1[nH]nc(-c2cccs2)n1/N=C/c1cn(-c2ccccc2)nc1-c1ccc(Cl)cc1,98.8% (inactive)
2,NC(=O)CSc1c[nH]c2ccccc12,19.6% (active)
3,COc1ccc(CC(=O)Nc2ccc(C(=O)NC(C)(C)C)cc2)cc1,99.7% (inactive)
4,O=S(=O)(c1ccccc1)N(CC(O)CN1CCCCC1)c1ccccc1 (stereo unspecified),96.4% (inactive)
5,Cn1nc(C(C)(C)C)c([N+](=O)[O-])c1C(N)=O,98.6% (inactive)
6,Cc1cc(C)cc(N(CC(=O)Nc2c(C)n(C)n(-c3ccccc3)c2=O)S(C)(=O)=O)c1,-28.4% (active)
7,CCCOc1ccc(Cc2c(Cl)nc(SC)nc2NC)cc1,97.7% (inactive)
8,Cc1ccc(-n2c(SCC(=O)Nc3ccc4c(c3)OCO4)nnc2-c2ccccn2)cc1,96.8% (inactive)
9,CCCC1C(c2ccccc2)C(C#N)(C#N)C2(C#N)CC1(N)NC2=O (stereo unspecified),178% [activator] (active)
10,Fc1cc(F)c2nc(Nc3nc4c(F)cccc4s3)sc2c1,192% [activator] (active)
11,O=S(=O)(NN=C1CCCCCCC1)c1ccc(Br)cc1,106% (inactive)
12,COc1ccccc1N(C)S(=O)(=O)c1ccc(C(=O)NC2CCCCCC2)cc1,102% (inactive)
13,Cc1c(C(=O)Nc2ccccc2Cl)oc2ccc(S(=O)(=O)N3CCC4(CC3)OCCO4)cc12,107% (inactive)
14,Cc1noc(C)c1S(=O)(=O)Nc1cc(C(F)(F)F)ccc1N1CCOCC1,98% (inactive)
15,Cc1ccc(S(=O)(=O)CC(=O)Nc2c(C)n(C)n(-c3ccccc3)c2=O)cc1,98% (inactive)
16,Clc1ccc(C2CC(c3cccs3)n3ncnc3N2)cc1Cl (stereo unspecified),103% (inactive)
17,COC(=O)C1=C(Nc2ccc(C)cc2)C=C(C)C(C(=O)OC)C1c1ccc(F)cc1 (stereo unspecified),109% (inactive)
18,CC(=O)N1CC[n+]2c(-c3ccc([N+](=O)[O-])cc3)csc21,12.8% (active)
19,Cc1ccc(SCCC(=O)OCC(=O)Nc2ncc(Cl)cc2Cl)cc1,106% (inactive)
20,COc1ccc2c(c1)CC[C@@H]1[C@@H]2CC[C@]2(C)C(=O)CC[C@@H]12,101% (inactive)
21,O=C(CN1CCCCCC1)N1c2ccccc2Sc2ccc(C(F)(F)F)cc21,81.4% (inactive)

row,SMILES,binding response (% of control)
1,O=C(NCCCn1ccnc1)C(=O)NCC1OCCN1S(=O)(=O)c1cc(F)ccc1F (stereo unspecified),105% (inactive)
2,Cc1cc(C)n(CC(O)CN(c2ccccc2)S(=O)(=O)c2ccc3ccccc3c2)n1 (stereo unspecified),-6.51% (active)
3,N/C(=N\OC(=O)CCc1ccccc1)c1cccnc1,105% (inactive)
4,COc1cc(OC)c(C(=O)N2CCCC2)cc1OC,100% (inactive)
5,Cc1cc(C(=O)OCC(=O)Nc2nccs2)c2ccccc2n1,99% (inactive)
6,COC(=O)[C@H]1Cc2cnoc2C[C@]1(C)C(=O)O,104% (inactive)
7,Cc1ccc(OCCCn2c(=O)oc3ccccc32)cc1,106% (inactive)
8,CCN(CC)CCn1c(N)c(S(=O)(=O)c2ccccc2)c2nc3ccccc3nc21,104% (inactive)
9,O=C(COC(=O)c1ccncc1)c1ccccc1,104% (inactive)
10,C/C(=N/N1CCN(Cc2cccc3ccccc23)CC1)c1cccnc1,104% (inactive)
11,O=C(NCc1ccccc1)c1ccc(S(=O)(=O)Nc2cccc(C(F)(F)F)c2)cc1,80.9% (inactive)
12,COc1ccc(OC)c(/C=N/NC(=O)CSc2nnc(C)n2-c2ccccc2)c1,97.7% (inactive)
13,CCN1CCN(C(=O)CCN2C(=O)c3ccccc3C2=O)CC1,93.9% (inactive)
14,COc1ccc(CN(Cc2ccc(OC)cc2)C(=O)c2cccs2)cc1,99% (inactive)
15,O=C(COc1ccccc1)N1CCc2ccccc2C1,102% (inactive)
16,Cc1cc(C(=O)N/N=C/c2cc([N+](=O)[O-])cc(C)c2O)n[nH]1,78.3% (inactive)
17,CCC(=O)Nc1c(S(=O)(=O)c2ccccc2)c2nc3ccccc3nc2n1Cc1ccccc1,13.9% (active)
18,CCCn1c(C)cc(C(=O)COC(=O)c2c(C)nn(-c3ccccc3)c2C)c1C,-33.9% (active)
19,O=c1c(-c2ccc(Cl)cc2)[n+]([O-])c2ccccc2n1OCc1nc2ccccc2[nH]1,108% (inactive)
20,NC(=O)Cc1ccc2c(c1)[nH]c1ccccc12,103% (inactive)
21,COC(=O)c1ccc(/C=N\n2c(C)nnc2C)cc1,82.2% (inactive)

row,SMILES,binding response (% of control)
1,Cc1ccc(N2C(=O)C(Cc3ccccc3)NC2=S)cc1 (stereo unspecified),102% (inactive)
2,COc1cc(OC)cc(C(=O)NCCSCc2ccco2)c1,97.1% (inactive)
3,COc1cccc(OC)c1OCCN1CCN(C(=O)c2ccco2)CC1,101% (inactive)
4,O=C(Nc1ccc(Cl)cc1)/C(=C1\CCCN1)[N+](=O)[O-],97.8% (inactive)
5,CCS(=O)(=O)c1cc([N+](=O)[O-])c(Sc2ccccc2N)s1,91.4% (inactive)
6,O=C(CSc1cccc[n+]1[O-])c1ccc(-c2ccccc2)cc1,104% (inactive)
7,COC(c1ccccc1)c1nnc(CCC(=O)N2CCN(CCOc3ccccc3)CC2)o1 (stereo unspecified),101% (inactive)
8,COc1ccc(CC(=O)n2nc(-c3cccnc3)nc2N)cc1,93.8% (inactive)
9,O=C(OCc1ccc(Br)cc1)c1cccc(-c2nnc(-c3ccccc3)o2)c1,102% (inactive)
10,C/C(=C/C(=O)N1CCN(C)CC1)C(=O)O,234% [activator] (active)
11,CCC(C)N(C(=O)COC(=O)C1C(C(=O)OC)=C(C)NC(C)=C1C(=O)OC)C1CCS(=O)(=O)C1 (stereo unspecified),104% (inactive)
12,NC(=O)c1c(Nc2nc3c(F)cccc3s2)sc2c1CCCC2,95% (inactive)
13,CCSc1ccccc1C(=O)NCc1ccc(OC)cc1,98.1% (inactive)
14,O=C(Cc1c[nH]c2ccccc12)OCCOC(=O)Cc1c[nH]c2ccccc12,97.3% (inactive)
15,CC(C)=NN1C(=O)c2ccccc2NC1(C)C,120% (inactive)
16,Cc1ccc(C(=O)N/C(=C/c2cccnc2)C(=O)O)cc1,100% (inactive)
17,COC(C[C@H](O)CC(=O)COCc1ccccc1)OC,110% (inactive)
18,Cc1ccc(N2C(=O)C3CC3C2=O)cc1 (stereo unspecified),101% (inactive)
19,N#Cc1ccc(CSc2nnc3ccccn23)cc1,101% (inactive)
